Sampled rows, rich in hits. Any-hit rate of the full collection: about 6%.
D3 ag: D3 dopamine receptor (human) agonism; D3R DiscoveRx beta-arrestin cells, luminescence, 90 min; max activation, %; actives 0.58% (n = 410,000); AID 652048; in the data active = max activation above about 30%
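Agonist mode: compounds and dopamine controls were applied to plated cells for 90 min at 37 degrees C after an overnight attachment at 1500 cells/well. Luminescent read-out followed 30 - 60 minutes at room temperature with DiscoveRx detection reagent.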
BCR signal inh: inhibitors of chronic active B-cell receptor signaling; ABC-DLBCL IkBa-CBG/CBR reporter, luminescence ratio, 4 h; actives 0.05% (n = 340,000); Potency, µM (highest dose often 46.1 µM), usual class: inhibitors; active = well fitted inhibition curve with a large enough effect in the signal ratio, with a control signal flat, not every such curve was filed as active; inconclusive = small, poorly fitted or top-dose-only effect, or effect the other way, or a change in a side signal; the % refers to the signal ratio
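Compounds up to 46 uM were incubated four hours with TMD8 cells whose green CBG68 luciferase is fused to IkappaBalpha; red CBR luminescence normalised the signal, and concentration-effect curves were fitted to fusion, red and ratio data.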
D3 antag: D3 dopamine receptor (human) antagonism; P35462; D3R cells, DiscoveRx beta-arrestin luminescence, antagonist mode; stronger effect = lower value; max response, negative = inhibition, %; actives 2.5% (n = 360,000); in the data active = max response below about -50%; inconclusive = no clear call, values can overlap the other calls
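Cells expressing the human receptor were seeded at 1500 cells/well, incubated overnight at 37 degrees C in 5% CO2, then exposed to library compounds with dopamine controls for 90 minutes at 37 degrees C before luminescent detection.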
D1 agonist: agonists of human D1 dopamine receptor | actives 1% (n = 360,000) | activation, % at 2 µM | HEK293 T-REx D1 cells, calcium flux, agonist mode; in the data active = activation above about 30%
Target sequence (P21728 whole entry, looked up): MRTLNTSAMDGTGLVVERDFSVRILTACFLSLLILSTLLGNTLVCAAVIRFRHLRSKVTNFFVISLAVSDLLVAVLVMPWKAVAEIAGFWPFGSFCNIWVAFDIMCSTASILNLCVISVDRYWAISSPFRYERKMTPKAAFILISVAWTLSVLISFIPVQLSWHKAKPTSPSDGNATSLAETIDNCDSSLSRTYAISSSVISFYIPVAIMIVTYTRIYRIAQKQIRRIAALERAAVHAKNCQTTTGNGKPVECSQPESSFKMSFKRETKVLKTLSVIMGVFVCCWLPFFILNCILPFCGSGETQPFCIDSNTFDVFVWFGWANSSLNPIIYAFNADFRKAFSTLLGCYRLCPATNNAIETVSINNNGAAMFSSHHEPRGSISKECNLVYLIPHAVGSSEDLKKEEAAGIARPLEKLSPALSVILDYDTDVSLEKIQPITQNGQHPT
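Inducible HEK293 T-REx D1 cells, force-coupled to calcium signalling, were plated at 4000 cells/well with tetracycline and held overnight at 30 C. After no-wash calcium dye loading, compound-evoked calcium rise over 180 s flagged agonists.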
D1 potentiator: potentiators of human D1 dopamine receptor. HEK293 TREx D1 cells, calcium flux, dopamine EC20 potentiation. AID 504651. actives 0.036% (n = 360,000). P21728. potentiation, % at 10 µM; in the data active = potentiation above about 30%
D1 antagonist: blocks dopamine activation of the human D1 receptor | activity change, negative = inhibition, % at 10 µM | P21728 | HEK293 TREx D1 cells, calcium flux, dopamine EC80; stronger effect = lower value | actives 3.2% (n = 360,000); in the data active = activity change below about -30%
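Calcium flux readout: force-coupled, inducible Hek293 Trex D1 line, cells induced overnight at 30 C with tetracycline, dye-loaded 30–90 min at RT. Antagonism scored against EC80 dopamine challenge given 180 s after compound.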
A number is an active result; n = inactive; u = inconclusive; x = no result given; ! = not confirmed by another sample.

SMILES	D3 ag	BCR signal inh	D3 antag	D1 agonist	D1 potentiator	D1 antagonist
OC(COc1c(Cl)cc(Cl)cc1Cl)CN1CCCCC1 (centres undefined)	n	n	-63	n	n	n
CCOCCc1nnc(NC(=O)Cc2ccccc2)s1	n	n	n	n	n	n
Cc1nc(NC(=O)c2ccco2)sc1C(=O)O	n	u	n	n	n	-34.7
CC(C)C[C@@H](N)C(=O)O	n	x	x	x	x	x
Cc1cc(C)n(-c2ccc(C(=O)Nc3cccnc3Cl)cc2)n1	n	n	n	n	n	-41.4
CC(C)(C)[C@H](NC(=O)c1ccc(N)c(Cl)c1)C(=O)N1CCC[C@H]1C(=O)N[C@H](C#N)Cc1nn[nH]n1	x	n	x	n	n	n
CCCCC(CC)CNC(=O)CCCn1c(=O)[nH]c2ccsc2c1=O (centres undefined)	n	x	x	n	n	n
COC(=O)c1cc(S(=O)(=O)Nc2nn(C)c3cccc(F)c23)oc1C	n	u	n	n	n	-40
O=C(NCCc1ccccc1Cl)c1ccc2c(=O)n(-c3ccccc3)c(=O)[nH]c2c1	n	x	x	n	n	n
Cc1c(NC(=O)c2cc(=O)c3cc(Cl)ccc3o2)c(=O)n(-c2ccccc2)n1C	n	x	x	n	n	n
CC1=C(C(=O)N(C)C)CC(CC(=O)NC(c2ccccc2)c2ccccc2)C(=O)N1CCCN1CCCC1=O (centres undefined)	n	x	n	x	x	x
O=C(Nc1nc(-c2ccccc2)cs1)C1CCCO1 (centres undefined)	n	u	-91	n	n	n
CCOC(=O)c1c(NC(=O)/C=C/c2ccc(OCC)cc2)sc(C)c1C	n	x	x	n	n	-80
Cc1cccc2cc(C(c3nnnn3Cc3ccc4c(c3)OCO4)N3CCCC3)c(=O)[nH]c12 (centres undefined)	n	n	-51	n	n	n
O=C(COC(=O)[C@@H]1CC(O)CN1S(=O)(=O)c1ccccc1[N+](=O)[O-])Nc1ccc2ccccc2c1 (some centres undefined)	n	n	n	n	n	-32
OC1(c2ccc3c(c2)OCO3)CCN(Cc2ccccn2)CC1	n	n	u	n	n	-40
O=C(COc1ccc(Cl)cc1Cl)Nc1nnc(C2=COCCO2)o1	n	n	n	n	n	-69
CCOC(=O)C1CCN(C(=O)c2cc3ccc4ccc(C)[nH]c4c3n2)CC1	n	x	x	n	n	n
CN1CCn2cnc(C(=O)NCCCCCNC(=O)OC(C)(C)C)c2C1=O	n	x	n	x	x	x
CCCc1nc2c(s1)CCc1onc(-c3ccc(Br)cc3)c1-2	42.9	x	n	x	x	x
COc1ccccc1NS(=O)(=O)c1cc(NC(=O)C(C)(C)C)ccc1N1CCOCC1	n	n	n	n	n	n
Cc1cccc(N2CCN(C(=O)CCc3c(C)nc4ncnn4c3C)CC2)c1C	n	x	x	n	n	n
COc1ccccc1NC(=O)Cn1c(=O)n(Cc2ccccc2)c(=O)c2sc3ccccc3c21	n	x	x	n	n	n
Cc1cc(NC2CCCCC2)nc2ccccc12	n	u	-67	n	n	-33
COc1ccccc1-c1ccc(Nc2cccc(C(F)(F)F)c2)nn1	n	u	n	n	n	n
SMILES	D3 ag	BCR signal inh	D3 antag	D1 agonist	D1 potentiator	D1 antagonist
CN1CCCC(CN2c3ccccc3Sc3ccccc32)C1 (centres undefined)	n	u	n	42	n	n
CN(C)c1cccc(C(=O)Nc2nc3ccc(S(=O)(=O)N4CCCC4)cc3s2)c1	n	x	x	n	n	n
COc1cccc(/C=N/NC(=O)c2[nH]c(C)c(C(=O)N/N=C/c3cccc(OC)c3)c2C)c1	n	n	n	n	n	-41
CCN(CC)C(=O)C1=C(C)N(Cc2ccccc2)C(=O)C(CC(=O)NC2CCCC2)C1 (centres undefined)	n	x	n	x	x	x
O=C(NOCC1CC1)c1ccc(F)c(F)c1Nc1ccc(I)cc1Cl	n	x	x	x	x	x
COc1ccc(NC(=O)CN2C(=O)CC(C)(C)S(=O)(=O)c3ccccc32)cc1	n	n	n	n	n	-33
CCCCOc1ccc(CNC(=O)c2cc3n(n2)CCCN(Cc2ccc(C)cc2)C3=O)cc1	n	x	x	n	n	n
Nc1cc(Cl)cc2c1-c1ccc(Cl)cc1C2	n	x	n	x	x	x
COc1ccc(/C(C)=N\Nc2nc(-c3ccc(Cl)cc3)cc(C(F)(F)F)n2)cc1OC	44.6	n	n	n	n	n
C=C1/C(=C\C=C2/CCC[C@]3(C)[C@@H]([C@H](C)OCCC(C)(C)O)CC[C@@H]23)C[C@@H](O)C[C@@H]1O	n	x	x	x	x	x
O[C@@H]1C[C@H](c2ccc(Cl)cc2)N(Cc2cccs2)C[C@H]1n1cc(C2CC2)nn1	n	x	n	x	x	x
Cc1ccc2c(c1)sc1nc(=O)n(-c3ccc(Cl)c(Cl)c3)c(=O)n12	n	n	n	n	n	-39.2!
Cc1cc(C)cc(C(=O)N2CCN(Cc3ccc4c(c3)OCO4)CC2)c1	n	n	n	n	n	n
CCCN(C(=O)CCOc1ccc(C(C)(C)C)cc1)c1c(N)n(Cc2ccccc2)c(=O)[nH]c1=O	n	n	n	n	n	-50
Cc1sc(N/N=C/c2cccnc2)nc1-c1ccc(Cl)cc1	n	u	n	n	n	-33
COc1ccc(NC(=O)CN2CCN(Cc3ccc(F)cc3)S2(=O)=O)cc1Cl	n	n	x	n	n	n
O=C(CCN1C(=O)/C(=C/c2cccs2)SC1=S)N1CCCCC1	34	n	n	n	n	n
COc1ccccc1NC(=O)/C(=C\c1cccnc1)NC(=O)c1ccc(C)cc1	n	n	n	n	n	-32
COC(c1ccccc1)c1nnc(CCC(=O)N(C)CCOc2ccccc2)o1 (centres undefined)	n	u	n	n	n	n
O=C(Nc1cccc(F)c1)C1CCN(c2nc3ccccc3nc2C(F)(F)F)CC1	n	x	x	n	n	n
Cc1cc(C)cc(Cn2cc(CN3CC(N4CCSCC4)CS3(=O)=O)nn2)c1 (centres undefined)	n	x	-54.5	x	x	x
COc1ccc(-n2nc(C(=O)N3CCN(c4ccccc4OC)CC3)c3c4ccccc4n(C)c3c2=O)cc1	n	x	x	n	n	n
COc1ccc(OC)c(-c2nc(C(=O)NC3CCN(Cc4ccccc4)CC3)cc3c2[nH]c2ccccc23)c1	n	n	-125	n	n	n
OCCCNc1ncnc2c1ncn2[C@H]1CN(C2CCCC2)C[C@@H](CO)O1	n	x	n	x	x	x
